# Source: PubChem BioAssay (EPA / NIEHS)
# Inconclusive results are not listed. Activity calls are given as the source filed them. Rule for the calls, unless noted: active = hit-call score of the fitted dose curve at least 0.9, where 1 is the maximum; inactive = score below 0.9.
# Key:
# [1] = CCTE_Deisenroth_H295R-HTRF_384WELL_ESTRADIOL: CCTE's H295R-HTRF Assay Evaluation of Estradiol Concentration, Deisenroth Lab (AID 2284361); conditions: actives raise or lower the signal
# Outline: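 H295R cells exposed 48 h to chemicals at 0.001 - 100 uM final (nine points, triplicate); estradiol in conditioned medium measured by HTRF immunoassay, fitted bidirectionally versus DMSO. Viability by CellTiter-Glo on same plates.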
# [2] = CCTE_Deisenroth_H295R-HTRF_384WELL_TESTOSTERONE: CCTE's H295R-HTRF Assay Evaluation of Testosterone Concentration, Deisenroth Lab (AID 2284373); conditions: actives raise or lower the signal
# Outline: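 Testosterone secreted into medium was quantified by direct HTRF immunoassay after a 48 h treatment of H295R adrenocortical cells (nine concentrations, 0.001–100 uM final). Gain or loss fitted relative to DMSO; CellTiter-Glo viability read on same plates.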
# [3] = CCTE_Deisenroth_H295R-HTRF_384WELL_CTOX: Cytotoxicity Assessment in CCTE's H295R-HTRF Assay, Deisenroth Lab (AID 2284380; active = hit-call score of the fitted dose curve at least 0.9, where 1 is the maximum)
# Outline: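 H295R adrenocortical carcinoma cells plated 24 h, then exposed 48 h to nine-point series 0.001–100 uM final, triplicate, n=5. ATP measured by CellTiter-Glo 2.0 luminescence on same plates after medium collection; loss versus DMSO.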
# SERPINA7 (gene 6906) = experiment: CCTE_GLTED_hTBG: CCTE's human Thyroxine-binding Globulin (TBG) Inhibition Assay, Great Lakes Toxicology and Ecology Division (GLTED) Lab (AID 2284343; active = hit-call score of the fitted dose curve at least 0.9, where 1 is the maximum;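 note: active chemicals lower fluorescence versus DMSO baseline by displacing probe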)
# Outline: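 Cell-free binding assay in which human TBG is incubated with test chemical for 2 hours and displacement of the fluorescent probe ANSA is read at 380 nm excitation/475 nm emission. Activity is fitted against DMSO as the negative control.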
# [4] = system: SRY-box transcription factor 17 (SOX17) Protein Expression, Deisenroth Lab, SOX17 (gene 64321); experiment: CCTE_Deisenroth_DEVTOX-GLR_legacy_Sox17: (Legacy) CCTE's DevTox GLR-Endo Assay Evaluation of SRY-box transcription factor 17 (SOX17) Protein Expression, Deisenroth Lab (AID 2284341); conditions: actives raise or lower the signal
# Outline: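 Using the RUES2-GLR line, compounds are tested as 10-point series during 48-h defined-media differentiation. Sox17 reporter fluorescence per cell determines positivity; endpoint is percentage positive, analysed bidirectionally versus DMSO baseline.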
# [5] = system: SRY-box transcription factor 2 (SOX2) Protein Expression, Deisenroth Lab, SOX2 (gene 6657); experiment: CCTE_Deisenroth_DEVTOX-GLR_legacy_Sox2: (Legacy) CCTE's DevTox GLR-Endo Assay Evaluation of SRY-box transcription factor 2 (SOX2) Protein Expression, Deisenroth Lab (AID 2284346)
# Outline: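 RUES2-GLR human pluripotent cells were differentiated for 48 h with two chemical doses 24 h apart, over 1 nM-200 uM. Sox2+ cells were those above 5x BMAD of the endoderm-control median; percent Sox2+ minus the 0.2% DMSO median was used, from n=4 replicates.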
# [6] = system: SRY-box transcription factor 17 (SOX17) Protein Expression, Deisenroth Lab, SOX17 (gene 64321); experiment: CCTE_Deisenroth_DEVTOX-GLR_Endo_SOX17: CCTE's DevTox GLR-Endo Assay Evaluation of SRY-box transcription factor 17 (SOX17) Protein Expression, Deisenroth Lab (AID 2284413)
# Outline: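 RUES2-GLR human pluripotent cells were differentiated toward endoderm for 48 h and received two compound doses 24 h apart (1 nM - 200 uM, 10 points). High-content imaging of fixed cells gave the percent SOX17+ cells per cell count, expressed as percent change versus 0.2% DMSO.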
# [7] = system: Brachyury (BRA) Protein Expression, TBXT (gene 6862); experiment: CCTE_Deisenroth_DEVTOX-GLR_Endo_BRA: CCTE's DevTox GLR-Endo Assay Evaluation of Brachyury (BRA) Protein Expression, Deisenroth Lab (AID 2284417)
# Outline: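 Percent BRA+ (mesoderm) RUES2-GLR cells after 48 h differentiation with two exposures, 1 nM - 200 uM; 0.2% DMSO control subtracted.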
# [8] = CCTE_Deisenroth_DEVTOX-GLR_Endo_CellCount: Viability Assessment in CCTE's DevTox GLR-Endo Assay, Deisenroth Lab (AID 2284420)
# Outline: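 Nuclei counted by fluorescence microscopy as a surrogate for cell number, expressed as percent change relative to 0.2% DMSO control. Human RUES2-GLR cells, 48 h differentiation, dosed twice; 1 nM - 200 uM series.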
# [9] = system: SRY-box transcription factor 17 (SOX17) Protein Expression, Deisenroth Lab, SOX17 (gene 64321); experiment: CCTE_Deisenroth_DEVTOX-GLR_Pluri_SOX17: CCTE's DevTox GLR-Pluri Assay Evaluation of SRY-box transcription factor 17 (SOX17) Protein Expression, Deisenroth Lab (AID 2284427; active = hit-call score of the fitted dose curve at least 0.9, where 1 is the maximum)
# Outline: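 Readout: percent SOX17+ cells (SOX17+ count/cell count) by high-content imaging of an inducible fluorescent reporter, corrected for 0.2% DMSO solvent control. RUES2-GLR cells, 48 h differentiation, dosed twice at 24 h intervals, 1 nM - 200 uM.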
# [10] = system: SRY-box transcription factor 2 (SOX2) Protein Expression, Deisenroth Lab, SOX2 (gene 6657); experiment: CCTE_Deisenroth_DEVTOX-GLR_Pluri_SOX2: CCTE's DevTox GLR-Pluri Assay Evaluation of SRY-box transcription factor 2 (SOX2) Protein Expression, Deisenroth Lab (AID 2284428)
# Outline: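 RUES2-GLR (human pluripotent), 48 h post-dosing, 2 exposures q24h, 1 nM–200 uM 10-pt. Fixed, nuclear dye, high-content imaging 5 fields/well. Endpoint: % SOX2+ cells (SOX2+/total count) vs 0.2% DMSO; n≥4.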
# [11] = system: Brachyury (BRA) Protein Expression, Deisenroth Lab, TBXT (gene 6862); experiment: CCTE_Deisenroth_DEVTOX-GLR_Pluri_BRA: CCTE's DevTox GLR-Pluri Assay Evaluation of Brachyury (BRA) Protein Expression, Deisenroth Lab (AID 2284429; active = hit-call score of the fitted dose curve at least 0.9, where 1 is the maximum)
# Outline: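 RUES2-GLR human pluripotent cells differentiated 48 hours with two chemical exposures 24 hours apart, 10-point series 1 nM–200 uM. Fixed, nuclear-stained, imaged; endpoint is percent BRA+ cells minus 0.2% DMSO control.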
# [12] = CCTE_Deisenroth_DEVTOX-GLR_Pluri_CellCount: Viability Assessment in CCTE's DevTox GLR-Pluri Assay Evaluation of Total Cell Counts, Deisenroth Lab (AID 2284430)
# Outline: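 RUES2-GLR human pluripotent cells, seeded 24 h, then differentiated 48 h with two chemical exposures 24 h apart; 10-point series 1 nM - 200 uM. Fixed, nuclear-stained, imaged (5 fields/well); nuclei count as % change vs 0.2% DMSO.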
# [13] = CCTE_Padilla_ZF_Score.General: CCTE's 144 Hour Post-fertilization zebrafish Assay Score for General Malformation, Padilla Lab (AID 2284411)
# Outline: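 Wild-type zebrafish embryos were plated singly at 6-8 hpf in 10% Hanks' and exposed in sealed wells at 26C until rinsed on 5 dpf. At 6 dpf two blinded assessors scored mortality, hatching and malformations by stereomicroscopy; gain-of-signal versus DMSO.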
smiles,measurement,setting,value
C=CCOC(Cn1ccnc1)c1ccc(Cl)cc1Cl (centres undefined),AC50,[1],447 nM (active)
same,AC50,[2],1870 nM (active)
same,AC50,[3],84600 nM (active)
CCCN(CCC)c1c([N+](=O)[O-])cc(C(F)(F)F)c(N)c1[N+](=O)[O-],AC50,SERPINA7 (gene 6906),322 nM (active)
OB(O)O,outcome,[4],inactive
same,outcome,[5],inactive
same,outcome,[6],inactive
same,AC50,[7],30500 nM (active)
same,outcome,[8],inactive
same,outcome,[9],inactive
same,outcome,[10],inactive
same,outcome,[11],inactive
same,outcome,[12],inactive
COCCO,outcome,[13],inactive
CC(=O)S[C@@H]1CC2=CC(=O)CC[C@]2(C)[C@H]2CC[C@@]3(C)[C@@H](CC[C@@]34CCC(=O)O4)[C@H]12,outcome,[1],inactive
same,AC50,[2],1280 nM (active)
same,outcome,[3],inactive
COc1c(Cl)ccc(Cl)c1C(=O)O,AC50,SERPINA7 (gene 6906),47700 nM (active)
O=C(Nc1ccc([N+](=O)[O-])cc1Cl)c1cc(Cl)ccc1O,outcome,SERPINA7 (gene 6906),inactive
